Measurements: PubChem BioAssay (NCI)
About 83,000 compounds went through this panel and 20% of them were active in at least one assay; those are over-represented in the sample as a whole.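 Percent growth is the endpoint: 0 to 100 indicates growth inhibition (40 means 60% inhibition), 0 means no net growth, and negative values indicate cell death.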 Active and inactive are the calls of the source. Rule for the calls: active = growth percent below 10; inactive = the rest.

What follows are molecules tested on HL-60(TB) leukemia (assay: NCI-60 one-dose screen, 48 h (100 = growth as untreated, 0 = no growth, -100 = all killed)). Conditions: 10 µM unless noted.
With `Cc1cc(Cl)ccc1Nc1nc(C(F)(F)F)ccc1C(=O)N/N=C/c1cccc(O)c1` the growth was 4.08% (active).
For `COc1cc2c(cc1OC)C(Sc1ccc(SC)cc1)c1c(nc(N)c(C#N)c1N)O2` (stereo not given), the growth was -52.9% (active).
For `Cn1cc(-c2ccc3nc(-c4ccc(CC(=O)Nc5cc(C(C)(C)C)no5)cc4)cnc3c2)cn1`, the growth was 18.5% [30 µM] (inactive).
With `Cc1cc(F)ccc1S(=O)(=O)Nc1cc(-c2c(O)ccc3ccccc23)c(O)c2ccccc12` the growth was -10.8% (active).
In the case of `[Ag].[Ag].[NH-]S(=O)(=O)c1ccc(N=Nc2cc(N=Nc3ccc(S([NH-])(=O)=O)cc3)c3c(NC(=O)C(Cl)Cl)cccc3c2OC(=O)C(Cl)Cl)cc1.[c-]1nccs1.[c-]1nccs1`, the growth is reported as 44.2% (inactive).
`CN(C)CCCC(=O)Nc1ccc(Cn2nnc3c2C(=O)c2nnn(Cc4ccc(NC(=O)CCCN(C)C)cc4)c2C3=O)cc1` was tested, and the growth was 8.78% (active).
`N#Cc1c(-c2ccccc2)nc(SCC(=O)Nc2nc(-c3ccc(Cl)cc3)cs2)[nH]c1=O` was tested, and the growth was 96.1% (inactive).
`O=C(O)CN1C(=O)c2cccc3cccc(c23)C1=O` was tested, and the growth was 118% (inactive).
`Cc1ccc(S(=O)(=O)N2CCc3ccc(O)c4c3C2CCc2ccccc2-4)cc1` (stereo not given) was tested, and the growth was 91.3% (inactive).
`O=CNc1ccc2c(c1)Cc1cc([N+](=O)[O-])ccc1-2` was tested, and the growth was 17.7% (inactive).
In the case of `CCN1CCN(Cc2ccc(NC(=O)Nc3cccc(-n4ccc5c(NC(=O)c6ccccc6)nccc54)c3)cc2C(F)(F)F)CC1`, the growth is reported as 112% (inactive).
`S=c1ssnc1-c1cccs1` was tested, and the growth was 95.1% (inactive).
For `COc1ccc(/C=C/c2nc(N3CCOCC3)c3cc(F)c(F)cc3n2)cc1OC`, the growth was -2.81% (active).
`COc1ccc2c(/C=C3/C(=O)NC(=S)NC3C)cc(=O)oc2c1` (stereo not given) was tested, and the growth was 90.5% (inactive).
`CCc1ccc(C2=C/C(=C/c3ccccc3)C(=O)N2CCc2ccc(S(N)(=O)=O)cc2)cc1` was tested, and the growth was 100% (inactive).
For `COc1cc(C2CC(=O)Nc3c2cnn3Cc2ccco2)cc2c1OCCO2` (stereo not given), the growth was 25.6% (inactive).
With `CCOc1c(B(O)O)cccc1-c1nc2ccc3[nH]ncc3c2c2c1CCCC2` the growth was 23.6% (inactive).
In the case of `COc1ccc(-c2c[nH]c(C(=O)O)c2-c2cc(OC)c3c(c2OC)OCO3)cc1`, the growth is reported as 105% (inactive).
`Cc1nc2sc(C(=O)Nc3cccc(Cl)c3C)c(N)c2cc1C(O)c1ccccc1` (stereo not given) was tested, and the growth was -42.3% (active).
In the case of `CCOC(=O)c1cnc2c(C)cccc2c1Nc1ccc(C(C)=O)cc1`, the growth is reported as -43.5% (active).
For `CSCCCNC(=O)c1ccc2c(c1)/C(=C/c1[nH]c(C)cc1C)C(=O)N2`, the growth was 46.1% (inactive).
In the case of `Clc1ccc(-c2cn3ccsc3n2)c(Cl)c1Cl`, the growth is reported as 85.7% (inactive).
For `Clc1ccc2c(NCCCn3cnc4c(N5CCCC5)nc(Cl)nc43)ccnc2c1`, the growth was 81.6% (inactive).
For `CS(=O)(=O)Cc1cnc(C2OCCO2)s1`, the growth was 88.5% (inactive).
With `CC1(c2ccccc2)NC(=O)NC1=O` (stereo not given) the growth was 104% (inactive).
`Cc1ccc(-c2nc3ccc(Cl)cn3c2NC2CCCCC2)o1` was tested, and the growth was 61.7% (inactive).
In the case of `O=C(Nc1ccccc1)C(CCCCN1C(=O)c2ccccc2C1=O)N1C(=O)c2ccccc2C1=O` (stereo not given), the growth is reported as 104% (inactive).
In the case of `CCN(CC)CCSCCCNc1c2ccc(Cl)cc2nc2ccc(OC)cc12`, the growth is reported as -35.4% (active).
With `CCOC(=O)c1c(CN2CCN(C)CC2)nc2ccc(Cl)cc2c1-c1ccccc1` the growth was 26.5% (inactive).
For `O=c1oc2ccc(Br)cc2c(=O)n1-c1ccc(F)cc1F`, the growth was -1.95% (active).
With `COc1ccc(-n2cc(-c3ccc(Cl)c(Cl)c3)[nH]c2=O)cc1OC` the growth was 179% (inactive).
`Cc1c(C(=O)Nc2ccccc2F)sc2c(=O)[nH]cnc12` was tested, and the growth was 83.2% (inactive).
In the case of `Cc1c2cccnc2c(C)c2c1c1cc(CO)ccc1n2C`, the growth is reported as 31% (inactive).
For `C=C1C(=O)O[C@H]2[C@H]1CC/C(COC(=O)NCc1ccc(Cn3c(=O)sn(CCCCC)c3=O)cc1)=C\CC[C@@]1(C)O[C@@H]21`, the growth was -40.4% (active).
`COc1ccc(NC(=O)C2CC3C=CC2C3)c([N+](=O)[O-])c1` (stereo not given) was tested, and the growth was 86.2% (inactive).
With `CCOC(=O)C/C(C)=N\NC(=O)c1ccncc1` the growth was 99.4% (inactive).
With `CN(C)C(=O)Oc1cccc([N+](C)(C)C)c1` the growth was 91% (inactive).
In the case of `Cc1nc2c(O)cccc2cc1CO`, the growth is reported as 81.7% (inactive).
`O=C1C(Cl)=C(NCCCCCCNC2=C(Cl)C(=O)c3ccccc3C2=O)C(=O)c2ccccc21` was tested, and the growth was 55.7% (inactive).
With `COc1cc(CNS(=O)(=O)c2ccc(C)cc2)ccc1OCc1cn(-c2ccccc2)nn1` the growth was 85.2% (inactive).
